# This is one part of a sample in which the strongest signals are shown more often than they occur.
# Assays:
# Assay in all cases: glycan array binding signal (z-score within array); higher = stronger binding
# Conditions in all cases: glycan notation: IUPAC condensed, linker removed
# [1] = molecular target: Fuc(a1-2)Gal(b1-3)GalNAc(a1-3)[Fuc(a1-2)]Gal(b1-4)GlcNAc
# Method in brief: (§1)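 Glycan array data were curated from 3228 arrays in the Consortium for Functional Glycomics database and kept only where the protein sequence was available. Glycan names were converted to IUPAC-condensed notation, and columns mapping to the same glycan were averaged. The binding signal is a within-array Z-score, averaged across arrays of the same protein sequence at different concentrations or buffers and across linkers. Negative Z-scores can be read as non-binding.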
# [2] = molecular target: Fuc(a1-2)Gal(b1-3)GalNAc(b1-3)Gal(a1-4)Gal(b1-4)Glc
# Method in brief: as §1
# [3] = molecular target: Fuc(a1-2)Gal(b1-3)GalNAc(b1-4)[Neu5Ac(a2-3)]Gal(b1-4)Glc
# Method in brief: as §1
# [4] = molecular target: Fuc(a1-2)Gal(b1-3)GlcNAc(b1-3)[Fuc(a1-2)Gal(b1-3)GlcNAc(b1-6)]GalNAc
# Method in brief: as §1
# [5] = molecular target: Fuc(a1-2)Gal(b1-4)Glc6S
# Method in brief: as §1
# [6] = molecular target: Fuc(a1-2)Gal6S(b1-4)Glc
# Method in brief: as §1
# [7] = molecular target: Fuc(a1-2)[Gal(a1-3)]Gal(b1-3)GalNAc
# Method in brief: as §1
# [8] = molecular target: Fuc(a1-2)[Gal(a1-3)]Gal(b1-4)GlcNAc(b1-3)[Fuc(a1-2)[Gal(a1-3)]Gal(b1-4)GlcNAc(b1-6)]GalNAc
# Method in brief: as §1
# [9] = molecular target: Fuc(a1-2)[Gal(a1-4)]Gal(b1-4)GlcNAc
# Method in brief: as §1
# [10] = molecular target: Fuc(a1-2)[GalNAc(a1-3)]Gal(b1-4)GlcNAc(b1-2)Man(a1-3)[Fuc(a1-2)[GalNAc(a1-3)]Gal(b1-4)GlcNAc(b1-2)Man(a1-6)]Man(b1-4)GlcNAc(b1-4)GlcNAc
# Method in brief: as §1
# [11] = molecular target: Fuc(a1-2)[GalNAc(a1-3)]Gal(b1-4)GlcNAc(b1-3)Gal(b1-4)GlcNAc(b1-3)Gal(b1-4)GlcNAc
# Method in brief: as §1
# [12] = molecular target: Gal(a1-3)[Gal(a1-4)]Gal(b1-4)GlcNAc
# Method in brief: as §1
# [13] = molecular target: Gal(b1-3)GlcNAc(a1-6)Gal(b1-4)GlcNAc
# Method in brief: as §1
# [14] = molecular target: Gal(b1-3)GlcNAc6S
# Method in brief: as §1
# [15] = molecular target: Gal(b1-3)[Neu5Ac(a2-6)]GlcNAc(b1-4)Gal(b1-4)Glc
# Method in brief: as §1
# [16] = molecular target: Gal(b1-3)[Neu5Ac(b2-6)]GalNAc
# Method in brief: as §1
# [17] = molecular target: Gal(b1-4)Glc6S
# Method in brief: as §1
# [18] = molecular target: Gal(b1-4)GlcNAc(b1-2)Man(a1-3)Man(b1-4)GlcNAc(b1-4)GlcNAc
# Method in brief: as §1
# [19] = molecular target: Gal(b1-4)GlcNAc(b1-2)[Gal(b1-4)GlcNAc(b1-6)]Man(a1-6)[Gal(b1-4)GlcNAc(b1-2)Man(a1-3)]Man(b1-4)GlcNAc(b1-4)[Fuc(a1-6)]GlcNAc
# Method in brief: as §1
# [20] = molecular target: Gal(b1-4)GlcNAc(b1-2)[Gal(b1-4)GlcNAc(b1-6)]Man(a1-6)[GlcNAc(b1-4)][Gal(b1-4)GlcNAc(b1-2)Man(a1-3)]Man(b1-4)GlcNAc(b1-4)GlcNAc
# Method in brief: as §1
# [21] = molecular target: Gal(b1-4)GlcNAc(b1-3)Gal(b1-4)GlcNAc(b1-3)[Gal(b1-4)GlcNAc(b1-3)Gal(b1-4)GlcNAc(b1-6)]GalNAc
# Method in brief: as §1
# [22] = molecular target: Gal(b1-4)GlcNAc(b1-3)Gal(b1-4)GlcNAc(b1-6)[Gal(b1-3)]GalNAc
# Method in brief: as §1
# [23] = molecular target: Gal(b1-4)GlcNAc(b1-3)GalNAc
# Method in brief: as §1
# [24] = molecular target: Gal6S(b1-4)Glc6S
# Method in brief: as §1
# [25] = molecular target: GalNAc(b1-4)GlcNAc
# Method in brief: as §1
# [26] = molecular target: Glc(b1-4)Glc
# Method in brief: as §1
# [27] = molecular target: GlcNAc(a1-4)Gal(b1-3)GlcNAc
# Method in brief: as §1
# [28] = molecular target: GlcNAc(b1-2)[GlcNAc(b1-6)]Man(a1-6)[GlcNAc(b1-4)][GlcNAc(b1-2)Man(a1-3)]Man(b1-4)GlcNAc(b1-4)GlcNAc
# Method in brief: as §1
# [29] = molecular target: GlcNAc(b1-3)Gal(b1-4)GlcNAc(b1-6)[Gal(b1-3)]GalNAc
# Method in brief: as §1
# [30] = molecular target: GlcNAc(b1-3)[GlcNAc(b1-6)]Gal(b1-4)GlcNAc
# Method in brief: as §1
# [31] = molecular target: Kdn(a2-3)Gal(b1-3)GalNAc
# Method in brief: as §1
# [32] = molecular target: Man(a1-2)Man(a1-3)Man
# Method in brief: as §1
# [33] = molecular target: Man(a1-2)Man(a1-3)[Man(a1-6)]Man(a1-6)[Man(a1-2)Man(a1-3)]Man(b1-4)GlcNAc(b1-4)GlcNAc
# Method in brief: as §1
# [34] = molecular target: Man(a1-3)[Man(a1-6)]Man(a1-6)[Man(a1-3)]Man
# Method in brief: as §1
# [35] = molecular target: Neu5Ac(a2-3)Gal(b1-3)GlcNAc
# Method in brief: as §1
# [36] = molecular target: Neu5Ac(a2-3)Gal(b1-3)GlcNAc(b1-3)Gal(b1-4)GlcNAc
# Method in brief: as §1
# [37] = molecular target: Neu5Ac(a2-3)Gal(b1-3)GlcNAc(b1-6)GalNAc
# Method in brief: as §1
# [38] = molecular target: Neu5Ac(a2-3)Gal(b1-4)GlcNAc(b1-2)Man(a1-3)[Neu5Ac(a2-6)Gal(b1-4)GlcNAc(b1-2)Man(a1-6)]Man(b1-4)GlcNAc(b1-4)GlcNAc
# Method in brief: as §1
# [39] = molecular target: Neu5Ac(a2-3)Gal(b1-4)GlcNAc(b1-2)[Neu5Ac(a2-3)Gal(b1-4)GlcNAc(b1-6)]Man(a1-6)[Neu5Ac(a2-3)Gal(b1-4)GlcNAc(b1-2)Man(a1-3)]Man(b1-4)GlcNAc(b1-4)GlcNAc
# Method in brief: as §1
# [40] = molecular target: Neu5Ac(a2-3)Gal(b1-4)[Fuc(a1-3)]GlcNAc(b1-3)Gal(b1-4)[Fuc(a1-3)]GlcNAc(b1-3)Gal(b1-4)[Fuc(a1-3)]GlcNAc
# Method in brief: as §1
# [41] = molecular target: Neu5Ac(a2-3)Gal(b1-4)[Fuc(a1-3)]GlcNAc(b1-3)GalNAc
# Method in brief: as §1
# [42] = molecular target: Neu5Ac(a2-3)Gal(b1-4)[Fuc(a1-3)]GlcNAc(b1-6)[Neu5Ac(a2-3)Gal(b1-3)]GalNAc
# Method in brief: as §1
# [43] = molecular target: Neu5Ac(a2-3)Gal6S(b1-4)GlcNAc
# Method in brief: as §1
# [44] = molecular target: Neu5Ac(a2-3)GalNAc
# Method in brief: as §1
# [45] = molecular target: Neu5Ac(a2-3)[GalNAc(b1-4)]Gal(b1-4)Glc
# Method in brief: as §1
# [46] = molecular target: Neu5Ac(a2-6)Gal(b1-4)GlcNAc
# Method in brief: as §1
# [47] = molecular target: Neu5Ac(a2-6)Gal(b1-4)GlcNAc(b1-2)Man
# Method in brief: as §1
# [48] = molecular target: Neu5Ac(a2-6)Gal(b1-4)GlcNAc(b1-2)[Neu5Ac(a2-6)Gal(b1-4)GlcNAc(b1-4)]Man(a1-3)[GlcNAc(b1-4)][Neu5Ac(a2-6)Gal(b1-4)GlcNAc(b1-2)[Neu5Ac(a2-6)Gal(b1-4)GlcNAc(b1-6)]Man(a1-6)]Man(b1-4)GlcNAc(b1-4)GlcNAc
# Method in brief: as §1
# [49] = molecular target: Neu5Ac(a2-6)Gal(b1-4)GlcNAc(b1-3)Gal(b1-4)GlcNAc(b1-3)[Neu5Ac(a2-6)Gal(b1-4)GlcNAc(b1-3)Gal(b1-4)GlcNAc(b1-6)]GalNAc
# Method in brief: as §1
# [50] = molecular target: Neu5Ac(a2-6)Gal(b1-4)GlcNAc(b1-6)GalNAc
# Method in brief: as §1
# [51] = molecular target: Neu5Ac(a2-6)Gal(b1-4)GlcNAc(b1-6)[Gal(b1-3)GlcNAc(b1-3)]Gal(b1-4)Glc
# Method in brief: as §1
# [52] = molecular target: Neu5Ac(a2-6)GlcNAc(b1-4)GlcNAc
# Method in brief: as §1
# [53] = molecular target: Neu5Ac(a2-8)Neu5Ac(a2-8)Neu5Ac(a2-3)[GalNAc(b1-4)]Gal(b1-4)Glc
# Method in brief: as §1
# [54] = molecular target: Neu5Ac(a2-8)Neu5Gc(a2-3)Gal(b1-4)GlcNAc
# Method in brief: as §1
# [55] = molecular target: Neu5Gc(a2-6)GalNAc
# Method in brief: as §1
binder,measurement,setting,value
PX14404-bvu-534-26-534 (Bacteroides vulgatus) (protein) EDPRGKLTPENFFSTQDELNMSIYALYQKVNLSQVYTNMQLPQWQGDDITTNPGSNKQPAAEMDKFAAANNNKGVKDAWNMHYAIVKAANLIIQGASKTPTTQDEINIALGQAKFWRAYAYFTLVRLWGPLPMNLDNVNDDYTKPLSPVEEVYGHIVQDLTEAEAVLPTGYSGSPRFLNGVNVYVTRQAAKSTLAAVYMAMAGWPMNKTEYYAKAAEKAKEVIEGVNRGEYEYKLDKDYKDVYAMSNNYNNETVLGINYSPFVDWAQDSELTSCNQFESLGGWGDAWGEIRFWKEFPDGPRKDATYDPKIRLKDGTLVDWWELKEDGTPVVPEHHPMFSIFSVNWDPASKVNTSAPYDYTKPASQNMCNDHRHRIIRYSEVLLWYAEAKARTGQTDELAFKCLNDVRERAGLEPLTGLSADDLAEAAYKEHGWEVAGYWVALVTRRADQFRMNRLKDTFKERAENTAVEVADGILVKESVEYTNRTWSDNLMYLPYPDMDSQKNPNLVR,glycan array binding signal (z-score),[1],-0.799
same,glycan array binding signal (z-score),[2],0.314
same,glycan array binding signal (z-score),[3],-0.348
same,glycan array binding signal (z-score),[4],2.03
same,glycan array binding signal (z-score),[5],2.24
same,glycan array binding signal (z-score),[6],2.73
same,glycan array binding signal (z-score),[7],0.15
same,glycan array binding signal (z-score),[8],0.311
same,glycan array binding signal (z-score),[9],0.074
same,glycan array binding signal (z-score),[10],0.042
same,glycan array binding signal (z-score),[11],-0.561
same,glycan array binding signal (z-score),[12],3.57
same,glycan array binding signal (z-score),[13],-0.215
same,glycan array binding signal (z-score),[14],-0.497
same,glycan array binding signal (z-score),[15],0.099
same,glycan array binding signal (z-score),[16],-1.21
same,glycan array binding signal (z-score),[17],0.084
same,glycan array binding signal (z-score),[18],-0.296
same,glycan array binding signal (z-score),[19],-0.583
same,glycan array binding signal (z-score),[20],-0.45
same,glycan array binding signal (z-score),[21],-0.105
same,glycan array binding signal (z-score),[22],4.7
same,glycan array binding signal (z-score),[23],-0.885
same,glycan array binding signal (z-score),[24],3.4
same,glycan array binding signal (z-score),[25],-0.29
same,glycan array binding signal (z-score),[26],-0.903
same,glycan array binding signal (z-score),[27],0.178
same,glycan array binding signal (z-score),[28],-1.21
same,glycan array binding signal (z-score),[29],-0.575
same,glycan array binding signal (z-score),[30],-0.97
same,glycan array binding signal (z-score),[31],1.92
same,glycan array binding signal (z-score),[32],1.24
same,glycan array binding signal (z-score),[33],-0.161
same,glycan array binding signal (z-score),[34],2.67
same,glycan array binding signal (z-score),[35],0.177
same,glycan array binding signal (z-score),[36],-0.891
same,glycan array binding signal (z-score),[37],-0.09
same,glycan array binding signal (z-score),[38],0.576
same,glycan array binding signal (z-score),[39],-0.695
same,glycan array binding signal (z-score),[40],0.228
same,glycan array binding signal (z-score),[41],0.921
same,glycan array binding signal (z-score),[42],3.23
same,glycan array binding signal (z-score),[43],0.553
same,glycan array binding signal (z-score),[44],0.608
same,glycan array binding signal (z-score),[45],-1.43
same,glycan array binding signal (z-score),[46],0.634
same,glycan array binding signal (z-score),[47],-0.24
same,glycan array binding signal (z-score),[48],-0.206
same,glycan array binding signal (z-score),[49],0.075
same,glycan array binding signal (z-score),[50],0.144
same,glycan array binding signal (z-score),[51],-1.1
same,glycan array binding signal (z-score),[52],-0.51
same,glycan array binding signal (z-score),[53],0.28
same,glycan array binding signal (z-score),[54],12.9
same,glycan array binding signal (z-score),[55],1.92

# From the supplement of paper PMC8728848
